# CYP2C19 act – increases human CYP2C19 enzyme activity; P33261; recombinant CYP2C19, luciferin-H EGE luminescence; stronger effect = higher value; 0 = fully inhibited enzyme, 1 = untreated enzyme; activation factor at 5 µM; 96,000 tested, under 10 active;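 active = activation factor of at least 2 at 5 µM in the primary screen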;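 note: 0 = wells with 2.5 mM tranylcypromine and 1 = vehicle-only wells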
# CYP2C19 inh – blocks human cytochrome P450 2C19; CYP2C19 Supersomes, luciferin-H EGE luminescence, 30 min; inhibition, % at 5 µM; actives 21% (n = 96,000); AID 778;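 active = CYP2C19 inhibition above a set limit at 5 µM in the primary screen, cut at about 50% in these data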;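 note: plate controls were negative control wells for no effect and 2.5 mM tranylcypromine positive control for full effect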
# F-actin modifier – alters cytoskeleton assembly in HUVEC cells; HUVEC TNFa F-actin phalloidin imaging, high content; inhibition, % at 2 µM; actives 0.18% (n = 91,000);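 active = inhibition above the batch mean plus 3 SD and confirmed as a hit by visual image inspection, cut at about 30% in these data, passing the limit was not always enough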
# E-sel TNF inh – blocks E-selectin expression induced by TNF alpha; HUVEC TNFa-induced E-selectin immunofluorescence, high content; actives 0.71% (n = 120,000); inhibition, % at 2 µM;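 active = inhibition above the batch mean plus 3 SD, and confirmed as a hit on visual image review, cut at about 43% in these data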;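 note: 0% = TNF-stimulated DMSO wells and 100% = unstimulated control wells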
# CYP2C9 act – increases human cytochrome P450 2C9 activity. actives 1.4% (n = 96,000). P11712. recombinant CYP2C9, luciferin-H conversion, luminescence; stronger effect = higher value; factor 1 = untreated enzyme, 0 = blocked. AID 1024. activation factor at 5 µM;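 active = activation factor of 2 or more for CYP2C9 at a 5 µM dose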;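 note: 0 = sulfaphenazole-blocked wells and 1 = vehicle-only wells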
# Target sequence (P11712 whole entry, looked up): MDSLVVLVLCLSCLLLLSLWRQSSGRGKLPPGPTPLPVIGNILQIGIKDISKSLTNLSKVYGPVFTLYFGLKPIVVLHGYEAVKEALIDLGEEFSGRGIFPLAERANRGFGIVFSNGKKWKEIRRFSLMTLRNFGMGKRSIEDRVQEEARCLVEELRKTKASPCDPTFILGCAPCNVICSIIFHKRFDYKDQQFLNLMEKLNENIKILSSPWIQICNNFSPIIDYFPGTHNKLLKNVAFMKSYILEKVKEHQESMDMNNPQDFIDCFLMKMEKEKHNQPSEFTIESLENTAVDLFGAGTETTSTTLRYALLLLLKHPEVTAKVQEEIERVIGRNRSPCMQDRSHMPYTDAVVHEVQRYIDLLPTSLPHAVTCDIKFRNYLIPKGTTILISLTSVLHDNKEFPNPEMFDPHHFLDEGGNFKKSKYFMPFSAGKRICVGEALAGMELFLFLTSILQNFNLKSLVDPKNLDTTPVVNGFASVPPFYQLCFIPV
# CYP2C9 inh – inhibitors of human CYP2C9 | P11712 | AID 777 | inhibition, % at 5 µM | actives 20% (n = 96,000) | CYP2C9 Supersomes, luciferin-H conversion, luminescence;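 active = blocking of liver enzyme CYP2C9 beyond about 50% at 5 µM, limit read from the data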
# An asterisk follows results filed as active; · = not tested or not shown. Shown are actives, neighbours in structure and some others; about 22% of the full set was active somewhere.
SMILES,CYP2C19 act,CYP2C19 inh,F-actin modifier,E-sel TNF inh,CYP2C9 act,CYP2C9 inh
Cc1nnc(SCc2c(Cl)cccc2Cl)s1,0.4,59*,16,20,0.9,6
CCS(=O)(=O)N1CCN(Cc2ccccc2OC)CC1,0.1,89*,1,11,0.8,15
COc1ccc(S(=O)(=O)Nc2nc(C(F)(F)F)cs2)cc1,0.6,35,13,0,0,98*
CCOc1ccc(NC(=O)c2ccccc2OCC(=O)c2ccc(C)cc2)cc1,0.9,12,-1,-78,0.9,12
Cc1cc(C(=O)N2CCN(c3ncccn3)CC2)c2cc(F)ccc2n1,0.7,32,21,·,0.7,31
Cc1cccc(-c2c3c(=O)n(C)c(=O)n(C)c3cn2C2CCCCC2)c1,0.7,35,-18,1,0.8,22
Cc1c(NC(=O)C2CCCN(S(=O)(=O)c3cnc[nH]3)C2)c(=O)n(-c2ccccc2)n1C (stereo not drawn),1.1,-10,10,-5,1.1,-7
O=C(O)CCc1ccc(S(=O)(=O)NCCc2ccccc2)cc1,1.2,-16,12,-6,1,2
CCC1CC2(C)NC(=O)c3c(sc4c3CC(C)(C)OC4)N2C1=O (stereo not drawn),1,1,-25,·,0.9,7
COc1ccc(C)cc1NC(=O)C12CCC(C)(C(=O)O1)C2(C)C (stereo not drawn),0.6,44,-6,7,1.6,-57
O=C(CSc1nc(-c2ccccc2)c(-c2ccccc2)[nH]1)NCC1CCCO1 (stereo not drawn),·,·,·,-21,·,·
CN(C)C(=O)CN(c1ccc2c(c1)OCO2)S(C)(=O)=O,0.8,18,10,-6,1,4
COc1ccc(OC)c(N(CC(=O)Nc2ccccc2C(=O)NCc2ccco2)S(C)(=O)=O)c1,0.1,90*,1,-1,0.1,91*
Cc1cc(Nc2ccccc2)n(-c2ccccc2)n1,0.1,90*,1,1,0.3,75*
COc1ccc(NC(=O)/C(Cl)=C(/Cl)S(=O)Cc2ccc(Cl)cc2)cn1 (stereo not drawn),·,·,·,100*,·,·
COc1ccc(C(=O)Nc2cccc(N(C)S(C)(=O)=O)c2)cc1OC,0.7,34,1,36,0.8,24
CCn1cc(C(C)NC(=O)COc2ccc(Cl)cc2C)c(C)n1 (stereo not drawn),0.4,62*,-27,0,0.2,82*
N#CCCn1nc(-c2ccccc2)cc1-n1c(C(F)(F)F)nc2ccccc21,0.1,87*,6,-4,0,96*
COc1ccc(NC(=O)CSc2nc3ccccc3c(=O)n2-c2ccc3c(c2)OCO3)c(OC)c1,0.9,7,0,-26,0.9,12
Nc1nnc(CC(=O)N/N=C/c2cc([N+](=O)[O-])cc(Br)c2O)s1,·,·,·,8,·,·
Cc1cc(NC(=O)C2CC(=O)OC2c2ccccc2)no1 (stereo not drawn),0.5,52*,1,·,0.9,12
COc1ccc(NS(=O)(=O)CC23CCC(CC2=O)C3(C)C)cc1 (stereo not drawn),0.7,35,6,·,1,2
CCCCc1n[nH]c2c1/C(=N/O)CC(c1ccccc1)C2 (stereo not drawn),0.6,40,14,·,0.8,18
CCc1ccc2[nH]c(=O)c(CN(Cc3ccco3)S(=O)(=O)c3ccc4c(c3)OCCO4)cc2c1,1.1,-7,14,·,1.1,-10
CC(=O)c1ccc(O)c(CO)c1,1.2,-18,-15,·,1.1,-7
SMILES,CYP2C19 act,CYP2C19 inh,F-actin modifier,E-sel TNF inh,CYP2C9 act,CYP2C9 inh
CSc1ccc(N2C(=O)NC3(CCCCC3)C2=O)cc1,0.3,70*,-2,18,1.1,-8
Cc1ccc2c(c1)N(CC(=O)NCc1cccs1)C(=O)C(C)O2 (stereo not drawn),0.5,47,-17,20,1.2,-25
COc1cccc(Cn2c(NCc3ccccn3)nc3c2c(=O)n(C)c(=O)n3C)c1,·,·,-13,-8,·,·
CCCCCCOC(=O)c1ccc(OC(=O)c2cccnc2)cc1,0.3,72*,6,6,0.1,86*
C/C(=N\NC(=O)c1ccccc1)c1cccc(Br)c1,·,·,·,-46,·,·
O=C(Nc1ncc(Br)s1)C(Cc1ccccc1)n1cccc1 (stereo not drawn),0.1,88*,-10,11,0,97*
CCCN(CC1CC1)S(=O)(=O)c1ccc(-n2cnnn2)c(OC)c1,0,100*,-25,3,0.9,8
Cc1ccc(-c2nc3ncccc3o2)cc1NC(=O)c1cc2ccccc2o1,0.8,20,0,·,0.6,44
COc1ccc(C(N)CCc2ccco2)cc1 (stereo not drawn),0.7,30,-32,22,0.9,14
CCC(C)NC(=O)COC(=O)c1cc([N+](=O)[O-])ccc1Sc1nc(C)cs1 (stereo not drawn),0.8,20,8,-10,0.8,17
NS(=O)(=O)c1ccc(CCNc2nc(CN3CCCCC3)nc3sc4c(c23)CCC4)cc1,0.9,6,·,25,0.9,12
COc1ccc(S(=O)(=O)NCc2ccc3c(c2)OCO3)cc1C,0,100*,-16,12,0.8,24
Cc1nn(CCC(=O)NNC(=S)NCC(C)C)c(C)c1Br,0.4,63*,18,20,0.1,91*
CCOC(=O)C(NC(C)=O)(Nc1ccc(F)cc1)C(F)(F)F (stereo not drawn),0.4,63*,-40,-2,0.9,6
CC(C)(C)Nc1nc(NN)nc(NC(C)(C)C)n1,1,5,-8,-55,0.8,17
CCOC(=O)N1CCN(S(=O)(=O)c2ccc(C(=O)NNc3nc4ccc(Cl)cc4s3)cc2)CC1,·,·,·,25,·,·
CCOC(=O)c1cc2c(C)nn(-c3ccccc3)c2s1,·,·,-4,13,·,·
CCOc1ccc(Cl)cc1CSc1n[nH]c(CC)n1,0.1,94*,-7,-14,0.3,72*
Cc1ccc(S(=O)(=O)Nc2nc3ccc(S(C)(=O)=O)cc3s2)cc1,0.7,29,-1,·,0,98*
O=S(=O)(c1ccccc1)c1nc(-c2ccco2)oc1NCCCn1ccnc1,0,100*,-10,-16,0,99*
O=C(N/N=C/c1ccc2c(c1)OCO2)c1cc(-c2ccccc2)nc2ccccc12,·,·,·,17,·,·
CCC(C)(C)NC(=O)C(OC(=O)c1ccco1)c1ccccc1OC (stereo not drawn),0.4,64*,-22,-6,0.6,38
Cc1c(NC(=O)CSc2nncc3ccccc23)c(=O)n(-c2ccccc2)n1C,·,·,8,-19,·,·
Cc1ccccc1OCc1nc2ccccc2[nH]1,·,·,·,-10,·,·
Cc1ccccc1CNC(=O)c1ccccc1N,0.8,20,-6,14,1.2,-18
COc1ccc(CCN2C(=O)c3[nH]nc(-c4ccccc4O)c3C2c2cccc(O)c2)cc1OC (stereo not drawn),0.1,93*,-62,·,0,98*
O=C(CN1CCC(n2nnc3cc(F)ccc32)CC1)Nc1ccccc1N1CCOCC1,0,96*,-2,1,0.1,85*

# High-throughput results from PubChem BioAssay.
